PubChem BioAssay AID1159580 (chemical genetic matrix, 2015)
Among all 5,500 compounds or so, about 2,000 (36%) were called active. Not shown: some 18% with an inconclusive outcome. Cut-off read from the data, not from the text of the source: active = normalized growth mostly below about 0.91 (no sharp cut-off); inconclusive = no clear call, values can overlap the other calls; inactive = mostly above about 0.92. Some of the results follow.

Assay: chemical genetic growth profiling, strain panel (AID 1159580);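 note: tested at 20 µM; growth read once vehicle control cultures reached saturation at 30 °C; 1 = growth at the plate median or of vehicle wells; lower values mean less growth of the strain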
Conditions: growth OD
[1] = S. cerevisiae deletion strains, locus YBR021W, strain FUR4, hits give low values
[2] = S. cerevisiae deletion strains, locus YBR229C, strain ROT2, hits give low values
[3] = S. cerevisiae deletion strains, locus YCL029C, strain bik1, hits give low values
[4] = S. cerevisiae deletion strains, locus YDL035C, strain GPR1, hits give low values
[5] = S. cerevisiae deletion strains, locus YDL074C, strain BRE1, hits give low values
[6] = S. cerevisiae deletion strains, locus YDL101C, strain DUN1, hits give low values
[7] = S. cerevisiae deletion strains, locus YDL185W, strain tfp1, hits give low values
[8] = S. cerevisiae deletion strains, locus YDL192W, strain arf1, hits give low values
[9] = S. cerevisiae deletion strains, locus YDR101C, strain arx1, hits give low values
[10] = S. cerevisiae deletion strains, locus YDR150W, strain NUM1, hits give low values
[11] = S. cerevisiae deletion strains, locus YDR162C, strain NBP2, hits give low values
[12] = S. cerevisiae deletion strains, locus YDR318W, strain mcm21, hits give low values
[13] = S. cerevisiae deletion strains, locus YDR388W, hits give low values
[14] = S. cerevisiae deletion strains, locus YDR502C, strain sam2, hits give low values
[15] = S. cerevisiae deletion strains, locus YEL061C, strain CIN8, hits give low values
[16] = S. cerevisiae deletion strains, locus YER110C, hits give low values
[17] = S. cerevisiae deletion strains, locus YER155C, strain BEM2, hits give low values
[18] = S. cerevisiae deletion strains, locus YER167W, strain BCK2, hits give low values
[19] = S. cerevisiae deletion strains, locus YGL078C, strain dbp3, hits give low values
[20] = S. cerevisiae deletion strains, locus YGL086W, strain mad1, hits give low values
[21] = S. cerevisiae deletion strains, locus YGL248W, strain PDE1, hits give low values
[22] = S. cerevisiae deletion strains, locus YGR135W, strain pre9, hits give low values
[23] = S. cerevisiae deletion strains, locus YGR252W, strain gcn5, hits give low values
[24] = S. cerevisiae deletion strains, locus YHR030C, strain SLT2, hits give low values
[25] = S. cerevisiae deletion strains, locus YHR079C, strain IRE1 (second series), hits give low values
[26] = S. cerevisiae deletion strains, locus YHR094C, strain hxt1, hits give low values
[27] = S. cerevisiae deletion strains, locus YHR129C, strain ARP1, hits give low values
[28] = S. cerevisiae deletion strains, locus YHR200W, strain rpn10, hits give low values
[29] = S. cerevisiae deletion strains, locus YIL066C, strain RNR3, hits give low values
[30] = S. cerevisiae deletion strains, locus YIL073C, strain SPO22, hits give low values
[31] = S. cerevisiae deletion strains, locus YIL125W, strain kgd1, hits give low values
[32] = S. cerevisiae deletion strains, locus YIR030C, strain dcg1, hits give low values
[33] = S. cerevisiae deletion strains, locus YJL095W, strain BCK1, hits give low values
[34] = S. cerevisiae deletion strains, locus YJL134W, strain LCB3, hits give low values
[35] = S. cerevisiae deletion strains, locus YJL168C, strain set2, hits give low values
[36] = S. cerevisiae deletion strains, locus YJL187C, strain SWE1 (second series), hits give low values
[37] = S. cerevisiae deletion strains, locus YJR043C, strain POL32, hits give low values
[38] = S. cerevisiae deletion strains, locus YJR075W, strain HOC1, hits give low values
[39] = S. cerevisiae deletion strains, locus YKL009W, strain mrt4, hits give low values
[40] = S. cerevisiae deletion strains, locus YKL068W, hits give low values
[41] = S. cerevisiae deletion strains, locus YKL085W, strain MDH1 (second series), hits give low values
[42] = S. cerevisiae deletion strains, locus YKL085W, strain MDH1, hits give low values
[43] = S. cerevisiae deletion strains, locus YKR001C, strain vps1, hits give low values
[44] = S. cerevisiae deletion strains, locus YLR039C, strain RIC1, hits give low values
[45] = S. cerevisiae deletion strains, locus YLR058C, strain SHM2, hits give low values
[46] = S. cerevisiae deletion strains, locus YLR102C, strain apc9, hits give low values
[47] = S. cerevisiae deletion strains, locus YLR262C, strain YPT6, hits give low values
[48] = S. cerevisiae deletion strains, locus YLR268W, strain sec22, hits give low values
[49] = S. cerevisiae deletion strains, locus YLR330W, strain CHS5, hits give low values
[50] = S. cerevisiae deletion strains, locus YLR342W, strain FKS1 (second series), hits give low values
[51] = S. cerevisiae deletion strains, locus YLR371W, strain rom2, hits give low values
[52] = S. cerevisiae deletion strains, locus YLR418C, strain cdc73, hits give low values
[53] = S. cerevisiae deletion strains, locus YML016C, strain PPZ1, hits give low values
[54] = S. cerevisiae deletion strains, locus YML032C, strain rad52, hits give low values
[55] = S. cerevisiae deletion strains, locus YML124C, strain tub3, hits give low values
[56] = S. cerevisiae deletion strains, locus YMR078C, strain ctf18, hits give low values
[57] = S. cerevisiae deletion strains, locus YMR223W, strain ubp8, hits give low values
[58] = S. cerevisiae deletion strains, locus YMR263W, strain SAP30, hits give low values
[59] = S. cerevisiae deletion strains, locus YMR307W, strain GAS1, hits give low values
[60] = S. cerevisiae deletion strains, locus YNL067W, strain RPL9B, hits give low values
[61] = S. cerevisiae deletion strains, locus YNL128W, strain TEP1, hits give low values
[62] = S. cerevisiae deletion strains, locus YNL233W, strain BNI4, hits give low values
[63] = S. cerevisiae deletion strains, locus YNL250W, strain rad50, hits give low values
[64] = S. cerevisiae deletion strains, locus YNL271C, strain bni1, hits give low values
[65] = S. cerevisiae deletion strains, locus YNL298W, strain CLA4, hits give low values
[66] = S. cerevisiae deletion strains, locus YNL307C, strain MCK1, hits give low values
[67] = S. cerevisiae deletion strains, locus YNL322C, strain KRE1, hits give low values
[68] = S. cerevisiae deletion strains, locus YNR052C, strain pop2, hits give low values
[69] = S. cerevisiae deletion strains, locus YOL012C, strain htz1
[70] = S. cerevisiae deletion strains, locus YOL147C, strain pex11, hits give low values
[71] = S. cerevisiae deletion strains, locus YOR061W, strain CKA2, hits give low values
[72] = S. cerevisiae deletion strains, locus YOR069W, strain VPS5, hits give low values
[73] = S. cerevisiae deletion strains, locus YOR136W, strain idh2, hits give low values
[74] = S. cerevisiae deletion strains, locus YOR144C, strain elg1, hits give low values
[75] = S. cerevisiae deletion strains, locus YOR184W, strain ser1, hits give low values
[76] = S. cerevisiae deletion strains, locus YOR316C, strain cot1, hits give low values
[77] = S. cerevisiae deletion strains, locus YPR119W, strain clb2, hits give low values
[78] = S. cerevisiae deletion strains, locus YPR141C, strain kar3, hits give low values
[79] = S. cerevisiae deletion strains, locus YPR163C, strain tif3, hits give low values
[80] = S. cerevisiae deletion strains, locus YPR167C, strain met16, hits give low values
[81] = S. cerevisiae deletion strains, strain wtn01, hits give low values
[82] = S. cerevisiae deletion strains, locus YGR078C, strain PAC10, hits give low values
[83] = S. cerevisiae deletion strains, locus YNL153C, strain GIM3, hits give low values

Measured: normalized growth

CC(=O)O[C@@H]1CC2C(C)(C)CCC[C@]2(C)C2CC[C@]3(C)C(=CC(=O)O[C@H]3c3ccoc3)[C@@]21C (stereo partly drawn)
inactive: [1] 1.02 | [2] 1.01 | [3] 1 | [4] 1.02 | [5] 1.01 | [6] 1.01 | [7] 1.01 | [8] 0.999 | [9] 1.01 | [10] 1.02 | [11] 1 | [12] 0.981 | [13] 1.01 | [14] 0.977 | [15] 1.02 | [16] 1.01 | [17] 1 | [18] 1.02 | [19] 0.982 | [20] 0.984 | [21] 1.01 | [22] 0.978 | S. cerevisiae deletion strains, locus YGR229C, strain SMI1, hits give low values 0.97 | [23] 0.993 | [24] 1.02 | [25] 1 | [26] 1 | [27] 1.02 | [28] 1.01 | [29] 1.02 | [30] 1.02 | [31] 1 | [32] 1 | [33] 0.97 | [34] 1.02 | [35] 0.994 | [36] 1 | [37] 1.05 | [38] 1.01 | [39] 1.03 | [40] 0.989 | [41] 1.01 | [42] 1.01 | [43] 0.967 | [44] 0.902 | [45] 1.01 | [46] 1 | [47] 0.928 | [48] 0.973 | [49] 1.02 | [50] 0.983 | [51] 1 | [52] 0.941 | [53] 1.02 | [54] 0.99 | [55] 0.993 | [56] 0.986 | [57] 0.983 | [58] 1.02 | [59] 1.09 | [60] 1.01 | [61] 1.03 | [62] 0.948 | [63] 0.968 | [64] 1 | [65] 0.992 | [66] 0.992 | [67] 1.02 | [68] 0.993 | S. cerevisiae deletion strains, locus YOL006C, strain TOP1, hits give low values 1.06 | [69] 0.86 | [70] 1.01 | [71] 1.01 | [72] 1.02 | [73] 0.997 | [74] 0.999 | [75] 0.982 | [76] 1 | [77] 0.985 | [78] 1.01 | [79] 0.994 | [80] 0.998 | [81] 0.996

O=C(O)CCC(=O)N1CCCC1C(=O)O (stereo not drawn)
inactive: S. cerevisiae deletion strains, locus YAL040C, strain CLN3, hits give low values 1.03 | S. cerevisiae deletion strains, locus YCL061C, strain MRC1 (second series), hits give low values 1 | [10] 0.998 | S. cerevisiae deletion strains, locus YDR363W, strain ESC2, hits give low values 1.02 | S. cerevisiae deletion strains, locus YER002W, strain NOP16, hits give low values 1.01 | [82] 0.979 | [38] 1.03 | [58] 1.01 | [59] 0.972 | [61] 0.999 | [83] 1.24 | S. cerevisiae deletion strains, locus YNL175C, strain NOP13, hits give low values 0.991 | S. cerevisiae deletion strains, locus YNL197C, strain WHI3, hits give low values 0.993 | S. cerevisiae deletion strains, locus YNL224C, strain SQS1, hits give low values 0.992 | [67] 1.02 | S. cerevisiae deletion strains, locus YOR083W, strain WHI5 (second series), hits give low values 0.989

O=C(O)c1cc(O)ccc1O
inactive: S. cerevisiae deletion strains, locus YAL013W, strain DEP1, hits give low values 0.986 | [1] 0.948 | [2] 0.992 | [3] 0.994 | [4] 0.995 | [5] 0.978 | [6] 0.999 | [7] 1 | [8] 0.993 | [9] 0.965 | [10] 0.993 | [11] 1.01 | [12] 1.01 | [13] 0.989 | [14] 0.989 | [15] 0.998 | [16] 0.981 | [17] 0.996 | [18] 0.988 | [19] 0.988 | [20] 0.975 | [21] 1.02 | [82] 1.02 | [22] 1.01 | [23] 1.12 | [24] 0.989 | [25] 0.986 | [26] 0.99 | [27] 0.994 | [28] 0.989 | [29] 0.985 | [30] 0.976 | [31] 0.987 | [32] 1 | [33] 1.03 | [34] 0.984 | [35] 0.998 | [36] 1.01 | [37] 1.01 | [39] 0.964 | [40] 0.992 | [41] 1 | [42] 1 | S. cerevisiae deletion strains, locus YKL190W, strain CNB1, hits give low values 0.997 | [43] 0.985 | [44] 1.05 | [45] 1 | [46] 0.987 | [47] 1.05 | [48] 0.986 | [49] 0.991 | [50] 0.95 | [51] 0.989 | [52] 1.05 | [53] 0.995 | [54] 1.01 | [55] 1 | [56] 0.992 | [57] 1.04 | [59] 1.07 | [60] 1.01 | [83] 1.02 | [62] 1 | [63] 0.976 | [64] 0.994 | [65] 0.994 | [66] 0.98 | [67] 1 | [68] 1 | [69] 1.12 | [70] 0.99 | [71] 0.996 | [72] 0.987 | [73] 0.995 | [74] 0.989 | [75] 1 | [76] 0.985 | S. cerevisiae deletion strains, locus YPL241C, strain CIN2, hits give low values 1 | [77] 0.994 | [78] 0.981 | [79] 0.999 | [80] 1.01 | [81] 0.943 | S. cerevisiae strains, strain wild type, hits give low values 0.994
